These results are taken from PubChem BioAssay.

The source made the active and inactive calls.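 Rule for the calls, unless noted: active = inhibition of the reporter signal at or above 50%; inactive = inhibition below 50%.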

A short description of the first assay: blockers of RIG-like receptor reporter activation – cell-based, Sendai virus stimulus, luciferase, 10K MLSCN set, TLR/RLR signaling modifier project, primary screen (AID 602276;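 active = inhibition at or above 50% at 10 µM; inactive = inhibition below 50%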;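 note: firefly luciferase from ISG56 promoter only with Renilla not read in this screen; 0% = Sendai virus plus DMSO and 100% = medium plus DMSO without virus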). Particulars: HEK293 RL24 IRF3 luciferase reporter, at 10 µM, hits give high values. On the technique in general: In a reporter assay the amount or activity of a reporter protein is the signal.
As for `COC(=O)c1ccccc1NC(=O)CSc1nc2c(c(=O)n(C)c(=O)n2C)n1C`, the inhibition is -17.1% (inactive).

With `Cc1csc2ncc(C(=O)Nc3ccccc3Cl)c(=O)n12`, the inhibition was -29% (inactive).

On to `Cc1nc(-c2cccc(N)c2)cs1`, for which the inhibition was -3.62% (inactive).

Take `Cn1c(=O)c2c([nH]c(=O)n2C)n(C)c1=O`: the inhibition is 18% (inactive).

Take `COc1ccc(NC(=O)c2cc(C3CC3)on2)c(OC)c1`: the inhibition is -6.03% (inactive).

Consider `Cc1nnc(SCc2cc(=O)[nH]c(N3CCCCC3)n2)s1`, for which the inhibition is 13.1% (inactive).

Take `CCN1CCN(Cc2nc3c(c(=O)[nH]c(=O)n3C)n2Cc2ccccc2Cl)CC1`: the inhibition is 9.74% (inactive).

As to `CSc1ccc(-c2nc(CSCC(=O)N3CCOCC3)c(C)o2)cc1`, the inhibition is -23.3% (inactive).

With `Cc1ccc(OCCN2CCN(C(=O)CCC(=O)Nc3nnc(C)s3)CC2)cc1`, the inhibition was 9.9% (inactive).

With `COc1ccccc1NC(=O)Cc1noc(CSc2cc(C)c3ccccc3n2)n1`, the inhibition was 6.32% (inactive).

For `COc1cc2nc(SCC(=O)NC3CC3)n(CCC3=CCCCC3)c(=O)c2cc1OC`, the inhibition was 14.1% (inactive).

On to `Cc1oc2cc3c(C(=O)OCCN(C)C)c(C)oc3cc2c1C(=O)OCCN(C)C`, for which the inhibition was 48.3% (inactive).

Take `CCN(CCCNC(=O)C1CCN(S(=O)(=O)c2cccc3nonc23)CC1)Cc1ccccc1`: the inhibition is 13.3% (inactive).

For `CCCCn1c(NCCC)nc2c1c(=O)[nH]c(=O)n2C`, the inhibition was 16% (inactive).

Turning to `N#Cc1ccccc1Cn1c(=O)n(Cc2ccc(C(=O)NCc3ccco3)cc2)c(=O)c2ccccc21`, the inhibition was 1.35% (inactive).

Consider `CCOCCCn1c(=S)[nH]c2cc3c(cc2c1=O)OCO3`, for which the inhibition is -16.3% (inactive).

For `CCCSc1nnc(-c2ccccc2NC(=O)CC)c(=O)[nH]1`, the inhibition is 4.4% (inactive).

As to `CC(C)Cc1nnc(NC(=O)CCC(=O)N2CCOCC2)s1`, the inhibition was 12.2% (inactive).

`O=C(Nc1ccncc1)C1c2ccccc2Oc2ccccc21`: the inhibition was 12.2% (inactive).

With `O=[n+]1cc(-c2ccc(F)cc2)n([O-])c2c1CCC2`, the inhibition is 5.02% (inactive).

For `COCCn1nnnc1CN(CCCN1CCOCC1)Cc1cc2c(C)ccc(C)c2[nH]c1=O`, the inhibition is -10.5% (inactive).

On to `CSc1ccc(S(=O)(=O)Nc2cccc(F)c2)cc1`, for which the inhibition is 15.7% (inactive).

A short description of a further assay: TLR3 IRF3 reporter activation blockers – cell-based, poly I:C stimulus, luciferase, 10K MLSCN set, primary screen (AID 602277). Particulars: HEK293-TLR3 RL24 IRF3 luciferase reporter, at 10 µM, hits give high values.
Take `N#CCCN1CCN(S(=O)(=O)c2ccc(S(=O)(=O)NC3CCCCC3)cc2)CC1`: the inhibition is 32.4% (inactive).

Take `CCCN(CCC)C(=O)c1c(C)[nH]c(C(=O)OCC)c1C`: the inhibition was -1.04% (inactive).

With `c1ccc2c(c1)CC(N1CCCCC1)c1ccccc1N2` (stereo unspecified), the inhibition was 24.1% (inactive).

On to `CCOC(=O)N1CCN(C(=O)CSc2nnc(Cc3ccccc3)o2)CC1`, for which the inhibition is 10.9% (inactive).

Turning to `COc1ccc(CCNS(=O)(=O)c2ccc3oc(C(=O)O)c(C)c3c2)cc1OC`, the inhibition was 21.9% (inactive).

As for `Cc1cc(NC(=O)CSc2nc3c(c(=O)n2Cc2ccccc2)SC(C)C3)no1` (stereo unspecified), the inhibition was -5.37% (inactive).

Consider `c1ccc(OCc2nc(-c3ccccc3)no2)cc1`, for which the inhibition was -193% (inactive).

`CC1CCN(C(=O)CCNS(=O)(=O)c2ccccc2)CC1`: the inhibition was -31.3% (inactive).

On to `COc1ccccc1Oc1coc2c(CN3CCN(C)CC3)c(O)ccc2c1=O`, for which the inhibition is 34.8% (inactive).

`CCS(=O)(=O)N1CCCC(C(=O)NCc2ccccc2Cl)C1` (stereo unspecified): the inhibition is -6.49% (inactive).

In the case of `Cc1ccc(NC(=O)c2ccco2)c(NC(=O)c2cccs2)c1`, the inhibition was 16.5% (inactive).

For `Cc1cccc(-n2nc3c(c2NC(=O)CCC2CCCCC2)CS(=O)C3)c1C` (stereo unspecified), the inhibition is 37.7% (inactive).

As for `Cc1nc(N)c(C#N)c(-c2cccnc2)c1C`, the inhibition was -5.6% (inactive).

For `COc1ccc(N2CCN(C(=O)C(C)(C)Oc3ccc(Cl)cc3)CC2)cc1`, the inhibition was 28.4% (inactive).

On to `CN1C(=O)CCC1(O)c1ccccc1` (stereo unspecified), for which the inhibition was 38.2% (inactive).

For `Cc1cc(=O)n(C)c(=O)n1CCCCCN1CCCC1`, the inhibition was 25.3% (inactive).

As to `COc1ccc(N2CCN(Cc3nc4c(c(=O)[nH]c(=O)n4C)n3CC(C)=O)CC2)cc1`, the inhibition is 29.5% (inactive).

`COC(=O)c1ccccc1NC(=O)CSc1nc2c(c(=O)n(C)c(=O)n2C)n1C`: the inhibition was -34.2% (inactive).

On to `Cc1csc2ncc(C(=O)Nc3ccccc3Cl)c(=O)n12`, for which the inhibition is -83.1% (inactive).

Take `Cc1nc(-c2cccc(N)c2)cs1`: the inhibition is -15.1% (inactive).

For `Cn1c(=O)c2c([nH]c(=O)n2C)n(C)c1=O`, the inhibition is 20.1% (inactive).

In the case of `COc1ccc(NC(=O)c2cc(C3CC3)on2)c(OC)c1`, the inhibition is 2.94% (inactive).

Take `Cc1nnc(SCc2cc(=O)[nH]c(N3CCCCC3)n2)s1`: the inhibition was 19.7% (inactive).

Regarding `CCN1CCN(Cc2nc3c(c(=O)[nH]c(=O)n3C)n2Cc2ccccc2Cl)CC1`, the inhibition was 29% (inactive).

Turning to `CSc1ccc(-c2nc(CSCC(=O)N3CCOCC3)c(C)o2)cc1`, the inhibition is -88.4% (inactive).

Consider `Cc1ccc(OCCN2CCN(C(=O)CCC(=O)Nc3nnc(C)s3)CC2)cc1`, for which the inhibition is 19.2% (inactive).

For the compound `COc1ccccc1NC(=O)Cc1noc(CSc2cc(C)c3ccccc3n2)n1`, the inhibition is -8.68% (inactive).

As for `COc1cc2nc(SCC(=O)NC3CC3)n(CCC3=CCCCC3)c(=O)c2cc1OC`, the inhibition was 24.7% (inactive).

`Cc1oc2cc3c(C(=O)OCCN(C)C)c(C)oc3cc2c1C(=O)OCCN(C)C`: the inhibition is 99.1% (active).

On to `CCN(CCCNC(=O)C1CCN(S(=O)(=O)c2cccc3nonc23)CC1)Cc1ccccc1`, for which the inhibition is 29.8% (inactive).

Take `CCCCn1c(NCCC)nc2c1c(=O)[nH]c(=O)n2C`: the inhibition is 29.1% (inactive).

Consider `N#Cc1ccccc1Cn1c(=O)n(Cc2ccc(C(=O)NCc3ccco3)cc2)c(=O)c2ccccc21`, for which the inhibition is -0.0219% (inactive).

As to `CCOCCCn1c(=S)[nH]c2cc3c(cc2c1=O)OCO3`, the inhibition is -2.74% (inactive).

Take `CCCSc1nnc(-c2ccccc2NC(=O)CC)c(=O)[nH]1`: the inhibition is -2.41% (inactive).

In the case of `CC(C)Cc1nnc(NC(=O)CCC(=O)N2CCOCC2)s1`, the inhibition was 10.8% (inactive).

`O=C(Nc1ccncc1)C1c2ccccc2Oc2ccccc21`: the inhibition was 17.7% (inactive).

For the compound `O=[n+]1cc(-c2ccc(F)cc2)n([O-])c2c1CCC2`, the inhibition is 15.4% (inactive).

On to `COCCn1nnnc1CN(CCCN1CCOCC1)Cc1cc2c(C)ccc(C)c2[nH]c1=O`, for which the inhibition was 15.5% (inactive).

`CSc1ccc(S(=O)(=O)Nc2cccc(F)c2)cc1`: the inhibition is 26.6% (inactive).

The inhibition is the relative decrease from the control value, in per cent.
